Results reported in ChEMBL document CHEMBL1961873, “Compounds: GSK PKIS; Assays: Nanosyn kinase panel” (2012).

Experiments:
[1] = biological target: Mast/stem cell growth factor receptor Kit (Homo sapiens) (UniProt P10721); conditions: at 1 µM
[2] = tested on: Mast/stem cell growth factor receptor Kit (Homo sapiens), P10721 [D816V]; conditions: at 0.1 µM
[3] = tested on: Mast/stem cell growth factor receptor Kit (Homo sapiens), P10721 [D816V]; conditions: at 1 µM
[4] = tested on: Mast/stem cell growth factor receptor Kit (Homo sapiens), P10721 [T670I]; conditions: at 0.1 µM
[5] = tested on: Mast/stem cell growth factor receptor Kit (Homo sapiens), P10721 [T670I]; conditions: at 1 µM
[6] = tested on: Mast/stem cell growth factor receptor Kit (Homo sapiens), P10721 [V560G]; conditions: at 0.1 µM
[7] = tested on: Mast/stem cell growth factor receptor Kit (Homo sapiens), P10721 [V560G]; conditions: at 1 µM
[8] = biological target: Tyrosine-protein kinase Lck (Homo sapiens) (UniProt P06239); conditions: at 0.1 µM
[9] = biological target: Tyrosine-protein kinase Lck (Homo sapiens) (UniProt P06239); conditions: at 1 µM
[10] = biological target: Leukocyte tyrosine kinase receptor (Homo sapiens) (UniProt P29376); conditions: at 0.1 µM
[11] = biological target: Leukocyte tyrosine kinase receptor (Homo sapiens) (UniProt P29376); conditions: at 1 µM
[12] = biological target: Tyrosine-protein kinase Lyn (Homo sapiens) (UniProt P07948); conditions: at 0.1 µM
[13] = biological target: Tyrosine-protein kinase Lyn (Homo sapiens) (UniProt P07948); conditions: at 1 µM
[14] = biological target: Tyrosine-protein kinase Lyn (Homo sapiens) (UniProt P07948); conditions: at 0.1 µM; remark: listed apart in the source
[15] = biological target: Tyrosine-protein kinase Lyn (Homo sapiens) (UniProt P07948); conditions: at 1 µM; remark: listed apart in the source
[16] = biological target: T1, Tyrosine-protein kinase Mer (Homo sapiens) (UniProt Q12866); conditions: at 0.1 µM
T1 sequence (whole entry): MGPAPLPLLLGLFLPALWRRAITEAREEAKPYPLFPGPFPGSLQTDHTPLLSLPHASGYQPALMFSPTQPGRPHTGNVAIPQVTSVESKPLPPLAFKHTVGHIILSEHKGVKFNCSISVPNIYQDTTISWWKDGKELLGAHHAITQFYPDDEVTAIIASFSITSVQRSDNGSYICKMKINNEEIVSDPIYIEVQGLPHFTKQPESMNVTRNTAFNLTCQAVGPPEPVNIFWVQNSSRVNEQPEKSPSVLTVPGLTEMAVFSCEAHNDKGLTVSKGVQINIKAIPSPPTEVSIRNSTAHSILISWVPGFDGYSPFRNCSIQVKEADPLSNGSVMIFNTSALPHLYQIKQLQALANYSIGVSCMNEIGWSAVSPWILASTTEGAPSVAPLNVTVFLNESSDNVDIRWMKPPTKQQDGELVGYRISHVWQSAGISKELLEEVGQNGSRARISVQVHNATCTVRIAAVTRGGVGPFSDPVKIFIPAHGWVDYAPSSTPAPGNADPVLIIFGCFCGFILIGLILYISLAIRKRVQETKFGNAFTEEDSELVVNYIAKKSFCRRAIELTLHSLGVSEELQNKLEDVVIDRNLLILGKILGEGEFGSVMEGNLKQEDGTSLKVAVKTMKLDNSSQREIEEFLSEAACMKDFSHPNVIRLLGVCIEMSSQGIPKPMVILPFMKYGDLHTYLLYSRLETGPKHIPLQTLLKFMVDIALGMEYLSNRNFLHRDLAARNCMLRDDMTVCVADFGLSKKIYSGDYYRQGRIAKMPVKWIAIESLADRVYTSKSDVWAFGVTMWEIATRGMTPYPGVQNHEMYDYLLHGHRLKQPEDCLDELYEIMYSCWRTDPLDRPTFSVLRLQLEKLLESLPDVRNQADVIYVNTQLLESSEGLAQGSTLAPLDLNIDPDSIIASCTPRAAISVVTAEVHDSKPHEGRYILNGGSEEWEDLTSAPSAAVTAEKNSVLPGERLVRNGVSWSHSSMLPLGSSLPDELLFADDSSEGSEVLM

[17] = biological target: T1, Tyrosine-protein kinase Mer (Homo sapiens); conditions: at 1 µM
[18] = biological target: Hepatocyte growth factor receptor (Homo sapiens) (UniProt P08581); conditions: at 0.1 µM
[19] = biological target: Hepatocyte growth factor receptor (Homo sapiens) (UniProt P08581); conditions: at 1 µM
[20] = biological target: T2, Muscle, skeletal receptor tyrosine-protein kinase (Homo sapiens) (UniProt O15146); conditions: at 0.1 µM;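 note: values are mean inhibition of MuSK from the GSK PKIS kinase screening panel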
T2 sequence (whole entry): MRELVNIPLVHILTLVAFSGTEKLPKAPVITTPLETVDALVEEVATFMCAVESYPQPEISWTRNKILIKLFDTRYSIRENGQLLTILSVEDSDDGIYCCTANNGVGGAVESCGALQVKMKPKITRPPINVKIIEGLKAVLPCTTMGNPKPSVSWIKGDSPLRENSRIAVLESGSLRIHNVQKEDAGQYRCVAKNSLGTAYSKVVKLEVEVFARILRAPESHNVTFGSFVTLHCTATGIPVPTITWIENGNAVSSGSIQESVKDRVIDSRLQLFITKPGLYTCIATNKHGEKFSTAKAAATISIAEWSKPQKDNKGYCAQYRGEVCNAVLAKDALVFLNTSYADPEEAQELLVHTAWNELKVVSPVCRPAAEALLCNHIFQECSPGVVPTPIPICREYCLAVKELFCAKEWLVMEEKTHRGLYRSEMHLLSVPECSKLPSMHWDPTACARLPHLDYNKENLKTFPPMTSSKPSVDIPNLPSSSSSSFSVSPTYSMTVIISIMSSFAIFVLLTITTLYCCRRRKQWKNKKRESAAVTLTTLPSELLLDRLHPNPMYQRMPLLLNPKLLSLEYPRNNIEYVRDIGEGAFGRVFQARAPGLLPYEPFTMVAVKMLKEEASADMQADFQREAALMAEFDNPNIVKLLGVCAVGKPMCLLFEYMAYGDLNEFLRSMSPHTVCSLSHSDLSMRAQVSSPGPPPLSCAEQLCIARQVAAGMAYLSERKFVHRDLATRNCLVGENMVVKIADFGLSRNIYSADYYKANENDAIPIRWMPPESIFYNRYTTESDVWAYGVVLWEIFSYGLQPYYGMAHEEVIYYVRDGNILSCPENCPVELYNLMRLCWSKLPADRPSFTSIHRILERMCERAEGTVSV

Chain of Tyrosine-protein kinase Lck (Homo sapiens) (P06239 2-509 limits assumed): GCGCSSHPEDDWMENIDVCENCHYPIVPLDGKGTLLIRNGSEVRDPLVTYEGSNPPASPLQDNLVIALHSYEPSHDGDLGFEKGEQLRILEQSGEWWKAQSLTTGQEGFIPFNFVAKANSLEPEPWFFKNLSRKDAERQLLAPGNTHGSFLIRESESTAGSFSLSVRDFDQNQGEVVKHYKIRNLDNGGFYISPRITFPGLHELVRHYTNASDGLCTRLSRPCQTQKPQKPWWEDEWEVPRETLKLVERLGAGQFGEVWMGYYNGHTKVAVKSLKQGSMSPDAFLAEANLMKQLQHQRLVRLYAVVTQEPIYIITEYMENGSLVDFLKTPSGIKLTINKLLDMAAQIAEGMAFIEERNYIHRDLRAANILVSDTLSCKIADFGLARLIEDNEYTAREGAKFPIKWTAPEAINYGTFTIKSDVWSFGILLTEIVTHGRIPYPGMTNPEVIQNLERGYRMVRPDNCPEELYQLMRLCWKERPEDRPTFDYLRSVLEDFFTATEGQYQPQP
Chain of Mast/stem cell growth factor receptor Kit (Homo sapiens), P10721 [T670I] (P10721 whole entry T670I): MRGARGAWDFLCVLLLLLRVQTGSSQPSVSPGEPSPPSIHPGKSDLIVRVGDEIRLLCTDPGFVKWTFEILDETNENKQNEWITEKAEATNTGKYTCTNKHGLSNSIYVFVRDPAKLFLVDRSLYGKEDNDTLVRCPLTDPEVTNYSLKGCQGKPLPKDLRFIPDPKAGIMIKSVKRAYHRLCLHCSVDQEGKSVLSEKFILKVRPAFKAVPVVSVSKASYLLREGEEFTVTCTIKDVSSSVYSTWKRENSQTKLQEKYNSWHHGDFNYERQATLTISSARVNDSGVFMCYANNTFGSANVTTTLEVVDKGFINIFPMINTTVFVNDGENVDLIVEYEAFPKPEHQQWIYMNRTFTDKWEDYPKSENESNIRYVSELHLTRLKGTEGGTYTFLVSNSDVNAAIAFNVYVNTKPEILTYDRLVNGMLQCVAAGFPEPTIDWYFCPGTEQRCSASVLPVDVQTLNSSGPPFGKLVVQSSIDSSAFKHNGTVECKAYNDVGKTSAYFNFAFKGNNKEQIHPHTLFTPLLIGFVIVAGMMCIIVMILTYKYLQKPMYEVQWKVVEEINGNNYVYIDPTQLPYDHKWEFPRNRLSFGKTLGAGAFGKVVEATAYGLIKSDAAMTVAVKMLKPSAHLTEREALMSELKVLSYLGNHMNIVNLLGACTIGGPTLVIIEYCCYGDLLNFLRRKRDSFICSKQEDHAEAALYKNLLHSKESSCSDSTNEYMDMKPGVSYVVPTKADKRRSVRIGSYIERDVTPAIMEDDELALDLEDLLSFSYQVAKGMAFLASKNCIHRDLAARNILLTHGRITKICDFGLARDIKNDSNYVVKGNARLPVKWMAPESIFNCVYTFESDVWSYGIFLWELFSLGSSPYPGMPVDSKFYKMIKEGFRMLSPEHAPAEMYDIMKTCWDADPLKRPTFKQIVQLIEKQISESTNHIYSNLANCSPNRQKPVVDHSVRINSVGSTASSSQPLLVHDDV
Chain of Hepatocyte growth factor receptor (Homo sapiens) (P08581 whole entry): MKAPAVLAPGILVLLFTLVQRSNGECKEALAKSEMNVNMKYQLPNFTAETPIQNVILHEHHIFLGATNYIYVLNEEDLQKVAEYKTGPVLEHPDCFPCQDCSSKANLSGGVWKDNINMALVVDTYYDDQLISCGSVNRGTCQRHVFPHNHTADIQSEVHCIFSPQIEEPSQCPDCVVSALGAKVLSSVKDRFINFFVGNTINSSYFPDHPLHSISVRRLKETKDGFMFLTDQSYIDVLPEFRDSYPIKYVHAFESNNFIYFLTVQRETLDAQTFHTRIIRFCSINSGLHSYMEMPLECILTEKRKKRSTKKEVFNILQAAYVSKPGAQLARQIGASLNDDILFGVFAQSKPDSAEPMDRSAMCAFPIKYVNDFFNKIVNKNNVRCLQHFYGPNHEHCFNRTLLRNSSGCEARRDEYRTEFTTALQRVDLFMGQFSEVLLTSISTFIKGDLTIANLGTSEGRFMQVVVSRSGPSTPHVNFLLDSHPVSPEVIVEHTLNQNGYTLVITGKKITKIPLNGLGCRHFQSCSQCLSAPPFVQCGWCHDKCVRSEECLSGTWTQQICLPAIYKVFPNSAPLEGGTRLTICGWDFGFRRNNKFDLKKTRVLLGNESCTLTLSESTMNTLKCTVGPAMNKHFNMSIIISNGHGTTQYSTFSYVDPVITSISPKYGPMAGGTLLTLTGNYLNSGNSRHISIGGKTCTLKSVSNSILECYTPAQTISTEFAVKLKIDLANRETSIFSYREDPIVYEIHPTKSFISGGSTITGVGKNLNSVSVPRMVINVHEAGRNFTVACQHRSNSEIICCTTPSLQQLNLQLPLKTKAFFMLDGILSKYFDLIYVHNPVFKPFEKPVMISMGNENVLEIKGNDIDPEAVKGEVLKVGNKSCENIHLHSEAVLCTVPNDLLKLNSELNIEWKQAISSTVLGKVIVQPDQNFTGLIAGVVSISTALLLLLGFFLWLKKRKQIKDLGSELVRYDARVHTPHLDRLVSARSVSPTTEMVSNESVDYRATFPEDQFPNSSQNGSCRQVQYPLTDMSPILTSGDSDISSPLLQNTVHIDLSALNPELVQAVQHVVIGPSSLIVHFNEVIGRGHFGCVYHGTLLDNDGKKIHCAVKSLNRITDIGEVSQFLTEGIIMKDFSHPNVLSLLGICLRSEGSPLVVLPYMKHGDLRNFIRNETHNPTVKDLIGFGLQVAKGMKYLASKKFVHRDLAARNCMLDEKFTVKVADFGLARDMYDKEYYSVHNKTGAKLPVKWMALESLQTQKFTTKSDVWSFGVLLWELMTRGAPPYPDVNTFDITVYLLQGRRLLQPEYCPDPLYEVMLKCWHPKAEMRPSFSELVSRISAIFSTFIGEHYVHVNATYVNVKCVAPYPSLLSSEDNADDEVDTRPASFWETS
Chain of Mast/stem cell growth factor receptor Kit (Homo sapiens), P10721 [V560G] (P10721 whole entry V560G): as the sequence (P10721 whole entry T670I) above, with V560G, I670T counted along it
Chain of Mast/stem cell growth factor receptor Kit (Homo sapiens), P10721 [D816V] (P10721 whole entry D816V): as the sequence (P10721 whole entry T670I) above, with I670T, D816V counted along it
Chain of Tyrosine-protein kinase Lyn (Homo sapiens) (P07948 2-512 limits assumed): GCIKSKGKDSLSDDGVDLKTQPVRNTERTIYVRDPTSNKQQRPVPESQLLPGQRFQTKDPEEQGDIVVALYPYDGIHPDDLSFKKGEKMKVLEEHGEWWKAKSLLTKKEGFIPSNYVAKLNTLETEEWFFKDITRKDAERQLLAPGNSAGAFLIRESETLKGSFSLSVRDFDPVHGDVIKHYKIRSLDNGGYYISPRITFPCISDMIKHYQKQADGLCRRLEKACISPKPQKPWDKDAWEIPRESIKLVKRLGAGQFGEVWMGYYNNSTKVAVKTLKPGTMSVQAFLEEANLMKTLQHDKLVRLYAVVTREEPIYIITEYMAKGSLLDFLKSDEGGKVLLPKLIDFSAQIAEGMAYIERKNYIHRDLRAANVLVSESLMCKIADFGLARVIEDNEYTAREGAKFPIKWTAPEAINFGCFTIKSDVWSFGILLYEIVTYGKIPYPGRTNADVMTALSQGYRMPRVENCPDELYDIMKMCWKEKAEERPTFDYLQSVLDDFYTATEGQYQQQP
Chain of Leukocyte tyrosine kinase receptor (Homo sapiens) (P29376 whole entry): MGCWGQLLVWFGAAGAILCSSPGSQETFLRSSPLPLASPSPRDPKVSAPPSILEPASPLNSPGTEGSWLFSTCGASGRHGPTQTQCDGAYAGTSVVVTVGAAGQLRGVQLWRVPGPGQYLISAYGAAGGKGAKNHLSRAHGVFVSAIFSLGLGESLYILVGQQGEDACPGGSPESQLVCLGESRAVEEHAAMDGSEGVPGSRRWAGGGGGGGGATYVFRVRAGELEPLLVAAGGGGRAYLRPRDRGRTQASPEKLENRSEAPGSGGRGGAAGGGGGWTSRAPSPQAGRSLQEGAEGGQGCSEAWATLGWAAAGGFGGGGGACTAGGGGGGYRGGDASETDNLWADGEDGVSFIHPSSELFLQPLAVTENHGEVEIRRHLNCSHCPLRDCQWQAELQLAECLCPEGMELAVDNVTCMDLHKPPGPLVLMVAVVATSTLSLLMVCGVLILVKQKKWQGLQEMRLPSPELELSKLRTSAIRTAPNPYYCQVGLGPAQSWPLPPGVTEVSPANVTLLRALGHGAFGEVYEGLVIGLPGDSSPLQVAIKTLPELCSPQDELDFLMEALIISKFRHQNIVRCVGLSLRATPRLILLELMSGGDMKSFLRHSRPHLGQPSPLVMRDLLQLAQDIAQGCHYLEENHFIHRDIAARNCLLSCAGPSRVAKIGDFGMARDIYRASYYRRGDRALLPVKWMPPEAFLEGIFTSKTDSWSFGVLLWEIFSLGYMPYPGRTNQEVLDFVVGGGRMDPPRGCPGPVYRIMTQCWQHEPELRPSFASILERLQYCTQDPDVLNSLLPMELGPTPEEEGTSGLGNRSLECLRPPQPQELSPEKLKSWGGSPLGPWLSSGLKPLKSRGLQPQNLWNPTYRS
Chain of Mast/stem cell growth factor receptor Kit (Homo sapiens) (P10721 whole entry): as the sequence (P10721 whole entry T670I) above, with I670T counted along it

Structure (SMILES)	inhibition [1] [%]	inhibition [2] [%]	inhibition [3] [%]	inhibition [4] [%]	inhibition [5] [%]	inhibition [6] [%]	inhibition [7] [%]	inhibition [8] [%]	inhibition [9] [%]	inhibition [10] [%]	inhibition [11] [%]	inhibition [12] [%]	inhibition [13] [%]	inhibition [14] [%]	inhibition [15] [%]	inhibition [16] [%]	inhibition [17] [%]	inhibition [18] [%]	inhibition [19] [%]	inhibition [20] [%]
COc1ccc(-c2ccncc2)cc1C(N)=O	8.81	5.33	6.29	2.7	5.32	-1.34	-1.88	3.42	4.47	5.46	5.79	4.67	4.69	2.01	4.65	2.57	5.63	3.93	5.8	2.42
Cc1cc(O)cc(C)c1/C=C/c1cncc(-c2nn[nH]n2)c1	65.5	5.64	3.74	1.04	3.66	-0.1	22.1	1.97	42.5	6.07	27.8	21.9	78.4	17	73.9	2.28	5.61	3.29	8.95	2.58
CC1=C(C(=O)Nc2ccc3[nH]ncc3c2)C(c2ccc3ccccc3c2)CC(=O)N1 (stereo not given)	7.55	0.15	-0.63	1.53	2.53	1.45	2.17	21.1	64.3	2.82	3.95	6.74	30.8	4.2	26.2	0.87	2.79	8.81	40.3	2.08
NS(=O)(=O)c1cccc(-c2ccc3c(NC(=O)C4CC4)n[nH]c3c2)c1	0.12	1.16	3.53	-3.61	-1.9	1.03	4.07	-1.55	3.43	0.03	-0.78	1.09	1.65	1.19	1.05	0.89	1.03	-4.06	3.16	0.75
COc1ccccc1Nc1ncc(-c2ccccc2)o1	98.2	4.74	6.9	17.8	77.7	31.5	85.5	4.55	9.64	3.5	4.49	5.91	8.44	3.58	5.77	0.01	1.66	10.1	1.27	4.33
COc1cc2ncn(-c3cc(OCc4ccccc4C(F)(F)F)c(C(N)=O)s3)c2cc1OC	20.5	5.23	7.66	3.55	9.7	-1.78	2.96	0.99	12.6	2.36	4.35	6.12	21.5	3.89	17.4	2.08	9.28	4.37	19.5	11
Nc1ncnc2occ(-c3ccc(NC(=O)Nc4cccc(C(F)(F)F)c4)cc3)c12	97.3	3.24	6.5	72.5	83.9	104	97.8	12.1	46.7	7.15	47.1	19.4	72.2	13.3	67.8	3.32	31.6	3.03	29	72.9
CS(=O)(=O)CCN(CC#N)Cc1ccc(-c2ccc3ncnc(Nc4ccc(OCc5cccc(F)c5)c(Cl)c4)c3c2)o1	0.7	3.19	2.53	2.04	0.88	-0.55	-2.04	-1.83	-3.92	1.4	1.95	2.44	3.17	1.32	1.72	2.77	2.05	7.6	2.64	1.44
CCn1c(-c2nonc2N)nc2ccncc21	-2.36	-0.01	-2.39	0.62	3.05	-0.14	-0.33	1.33	2.29	1.29	0.42	2.64	-1.88	1.5	-0.9	0.16	-0.52	8.81	2.41	-0.65
Cc1nnc(-c2ccc(C)c(-c3ccc(C(=O)Nc4cccc(C#N)c4)cc3)c2)o1	6.9	2.18	2.02	0.85	1.69	0.81	2.86	1.89	2.99	2.14	1.76	3.98	6.36	2.18	5.78	0.8	2.51	3.66	-0.54	2.58
COc1cc(C)c(NC(=O)CN(C)C)cc1Nc1nc(Nc2cccc(F)c2C(N)=O)c2cc[nH]c2n1	4.07	2.88	1.48	0.3	0.56	0.02	0.48	1.38	1.74	92.9	95.6	3.5	1.33	2.46	-0.14	2.47	7.53	3.32	-1.66	5.47
CN1CCC(C(=O)Nc2n[nH]c3nnc(-c4ccccc4)cc23)CC1	8.5	7.35	3.19	4.77	5.4	-3.89	1.05	1.6	4.09	3.64	4.51	5.18	4.72	2.24	3.51	1.95	7.11	1.78	3.43	3.93
CCn1c(-c2nonc2N)nc2c(C#CC(C)(C)O)nc(OC[C@@H](N)c3ccccc3)cc21	2.86	-1.77	1.93	-1.49	-0.45	2.19	2.43	-1.85	0.18	0.55	9.21	-0.29	1.01	-1.22	0.53	-0.92	0.47	-2.86	-4.52	-0.69
